Screening data (PubChem BioAssay)
Only some compounds are listed: those with a hit (about 3.4% of all), similar ones and a draw of the others.
NRP1-CendR mod = modulators of CendR peptide binding to NRP-1, primary screen, biochemical, fluorescence polarization, uHTS. Neuropilin-1 (Homo sapiens), O14786. FAM-RPARPAR peptide binding to NRP-1. inhibition, % at 25 µM. 360,000 tested, 0.85% active. AID 602438, 2012;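 active means inhibition or corrected inhibition above about 18%, plus a signal ratio from 0.5 to 1.5, limit read from the data, passing the limit was not always enough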
proKLK7 act = proKLK7 zymogen activators, primary screen, biochemical, fluorescence intensity; Kallikrein-7 (Homo sapiens), P49862; purified proKLK7, EDANS-DABCYL substrate fluorescence; 100% is mature enzyme control, 0% vehicle; activation, % at 7 µM; 370,000 tested, 0.9% active; AID 652039, 2013;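 active means activation above the mean of all tested compounds plus 3 SD, computed per campaign excluding outliers beyond control limits, cut at about 13% in these data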
HGIII-sPLA2 inh = human group III sPLA2 inhibitors, primary screen, biochemical, QFRET, BODIPY PC-A2 liposome substrate; Group 3 secretory phospholipase A2 (Homo sapiens), Q9NZ20; inhibition, % at 12.2 µM; AID 743126, 2013; QFRET BODIPY PC-A2 liposome hydrolysis, fluorescence; 370,000 tested, 0.56% active;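 active means inhibition above mean plus 3 SD of compounds lying within the high and low control bounds, cut at about 19% in these data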;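 further: 0% = median of test compound wells and 100% = no enzyme DMSO wells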
ADAM17 inh = ADAM17 inhibitors, primary screen, biochemical, QFRET. recombinant ADAM17, EDANS/DABCYL FRET peptide cleavage. inhibition, % at 6.95 µM. 370,000 tested, 0.83% active. AID 720648, 2013;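 active means inhibition above the mean of compounds lying between control limits plus 3 SD, set per campaign, cut at about 8.5% in these data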;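 further: 0% = DMSO-only wells as the low control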
ADAM10 inh = human ADAM10 inhibitors, primary screen, biochemical, QFRET, HTS; recombinant ADAM10, EDANS/DABCYL FRET peptide cleavage, 3 h; inhibition, % at 7 µM; 370,000 tested, 0.62% active; AID 720582, 2013;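 active means inhibition above a per-campaign cutoff equal to the mean of compounds falling between control-based bounds plus 3 SD, cut at about 20% in these data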;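 further: 0% = DMSO wells while the 100% control is not disclosed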
Target sequence (O14672 214-748 limits assumed): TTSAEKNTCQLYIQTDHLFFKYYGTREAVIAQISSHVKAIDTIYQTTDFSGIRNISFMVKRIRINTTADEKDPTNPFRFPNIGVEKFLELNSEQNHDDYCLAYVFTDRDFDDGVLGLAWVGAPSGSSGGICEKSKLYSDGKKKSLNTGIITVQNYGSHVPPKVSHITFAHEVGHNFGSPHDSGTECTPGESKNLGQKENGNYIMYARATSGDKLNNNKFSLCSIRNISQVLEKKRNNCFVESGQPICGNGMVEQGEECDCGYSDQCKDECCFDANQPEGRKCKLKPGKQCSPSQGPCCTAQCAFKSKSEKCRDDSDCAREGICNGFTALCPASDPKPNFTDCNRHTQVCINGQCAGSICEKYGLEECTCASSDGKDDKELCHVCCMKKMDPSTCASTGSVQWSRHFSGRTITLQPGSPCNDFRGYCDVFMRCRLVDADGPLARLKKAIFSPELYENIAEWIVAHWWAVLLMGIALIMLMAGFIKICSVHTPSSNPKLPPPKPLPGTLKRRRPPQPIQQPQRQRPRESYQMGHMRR
ADAM10 confirm = human ADAM10 inhibitors, confirmation, biochemical, QFRET, triplicate; shares compounds with ADAM10 inh; ADAM10 QFRET peptide cleavage, EDANS fluorescence; inhibition, % at 6.95 µM; 2,100 tested, 1% active; AID 743208, 2013;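 active means inhibition above about 20% chosen separately for each screening run, limit read from the data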;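 further: 0% = DMSO wells and 100% = marimastat wells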
ADAM17 ctr = ADAM17 inhibitors, counter-screen for ADAM10 exosite inhibitor project, biochemical, QFRET, high throughput; inhibition, % at 6.95 µM; ADAM17 QFRET peptide cleavage, EDANS fluorescence; shares compounds with ADAM10 inh; 2,100 tested, 0.5% active;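 active means mean triplicate inhibition above the solvent-only control wells' mean plus 3 SD, cut at about 12% in these data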;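 further: 0% = DMSO wells and 100% = marimastat wells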
ADAM10 counter = ADAM10 inhibitors, counter-screen for ADAM17 exosite inhibitor project, biochemical, FRET, human ADAM10; shares compounds with ADAM17 inh; recombinant ADAM10, EDANS/DABCYL FRET peptide cleavage, 3 h; inhibition, % at 6.95 µM; 2,900 tested, 47% active; AID 743256, 2014;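 active means mean inhibition over the triplicate runs exceeds the activity threshold set in the earlier primary screen, cut at about 20% in these data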;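 further: 0% = DMSO wells and 100% = marimastat wells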
ADAM17 confirm = ADAM17 inhibitors, hit retest, confirmation, biochemical, QFRET peptide cleavage. shares compounds with ADAM17 inh. recombinant ADAM17, EDANS/DABCYL QFRET peptide cleavage. inhibition, % at 6.95 µM. 2,900 tested, 65% active;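 active means mean inhibition across replicates above the hit cutoff set in the primary screen, cut at about 8.5% in these data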;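 further: 0% = DMSO wells and 100% = marimastat wells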
Starred values were filed as active, the others as inactive; . = not tested or not shown.

SMILES | NRP1-CendR mod | proKLK7 act | HGIII-sPLA2 inh | ADAM17 inh | ADAM10 inh | ADAM10 confirm | ADAM17 ctr | ADAM10 counter | ADAM17 confirm
COc1ccccc1C(CCNS(=O)(=O)c1ccc(C)cc1)c1ccco1 (centres undefined) | 0 | -1 | -49 | 9.3* | 21* | 5 | 2 | 27* | 18*
COc1ccccc1-c1cc(C(F)(F)F)nc(NCc2ccco2)n1 | 13 | 0 | -9 | -13 | -41 | . | . | . | .
CC(C)(C)OC(=O)[C@H](Cc1ccccc1)NC(=O)c1nc[nH]c1C(=O)NC1CCN(C(=O)OC(C)(C)C)CC1 | -5 | 1 | -8 | 11* | 24* | 5 | 1 | 50* | 23*
COc1ccccc1-n1c(SCC(=O)Nc2ccc(Br)cc2)nc(O)cc1=O | -8 | 0 | -6 | 8.7* | 28* | -1 | 0 | 2 | 7
COc1cc(CCC(C)=O)ccc1OC(=O)c1c(-c2c(F)cccc2Cl)noc1C | . | 0 | -21 | 6 | 12 | . | . | . | .
CCCCCCCCN1C(=O)[C@@H](CC(=O)NCCCOCCCC)C[C@@]2(C(=O)OC)C1=C[C@H](C(C)(C)C)O[C@@H]2C | . | 0 | -2 | -2 | 12 | . | . | . | .
CCOC(=O)c1c(C)[nH]c(C)c1S(=O)(=O)N1CCN(c2cccc(C)c2)C(C)C1 (centres undefined) | 10 | 0 | -13 | 9.1* | 20* | 1 | 0 | 11 | 6
CCOC(=O)[C@@]12CN(C(=O)OC(C)(C)C)CC=C1N(Cc1ccc(OC)cc1)C(=O)[C@H]2CC(=O)N1CCCC1 | . | 0 | 19 | -1 | -12 | . | . | . | .
O=C(C1CCCN1S(=O)(=O)c1ccccc1[N+](=O)[O-])N1CCc2ccccc2C1 (centres undefined) | . | 0 | 2 | -2 | -7 | . | . | . | .
Cc1nonc1C1CCCN1Cc1cn[nH]c1-c1ccc(-c2ccccc2)cc1 (centres undefined) | -2 | 0 | -13 | 17* | 33* | 8 | 3 | 30* | 19*
Cc1cccc2cc(CN(Cc3ccco3)C(=O)Nc3cccc(C#N)c3)c(Cl)nc12 | -17 | 0 | -23 | 9.9* | 29* | 11 | 3 | 42* | 23*
O=C(CSc1nnc(COc2ccccc2)n1-c1ccc(Cl)cc1)Nc1ccccc1-c1ccccc1 | . | 1 | -20 | 13* | 28* | 6 | 2 | 19 | 14*
COc1cccc(C#Cc2ccc3c(c2)O[C@H](CN(C)S(=O)(=O)c2ccccc2F)[C@H](C)CN([C@H](C)CO)S3(=O)=O)c1 | 3 | -1 | -20 | 11* | -6 | . | . | -24 | -5
CCN(CC)S(=O)(=O)c1ccc(N2CCOCC2)c(NS(=O)(=O)c2cc(C(C)(C)C)ccc2C)c1 | 17 | 0 | -30 | 17* | 36* | 3 | 1 | 31* | 15*
O=C1N2CCc3ccccc3C2CS(=O)(=O)N1Cc1ccc(F)cc1 (centres undefined) | . | 0 | -7 | 0 | 6 | . | . | . | .
CN(C)CCCN(C(=O)c1ccc(S(=O)(=O)N(C)Cc2ccccc2)cc1)c1nc2cc3c(cc2s1)OCO3 | 9 | -1 | -5 | 1 | 4 | . | . | . | .
